# Target: Solute carrier family 2, facilitated glucose transporter member 1 (Homo sapiens) (UniProt P11166)
# Test: ST_JUDE_LEISH: Cytotoxicity at 2uM final concentration against transgenic Leishmania Mexicana promastigotes LmGLUT1 that are glucose transport deficient and complemented with the human glucose transporter GLUT1. Activity is measured by DNA content using SYBR green in vitro
# Format: functional
# Solute carrier family 2, facilitated glucose transporter member 1 (Homo sapiens), sequence (P11166 whole entry): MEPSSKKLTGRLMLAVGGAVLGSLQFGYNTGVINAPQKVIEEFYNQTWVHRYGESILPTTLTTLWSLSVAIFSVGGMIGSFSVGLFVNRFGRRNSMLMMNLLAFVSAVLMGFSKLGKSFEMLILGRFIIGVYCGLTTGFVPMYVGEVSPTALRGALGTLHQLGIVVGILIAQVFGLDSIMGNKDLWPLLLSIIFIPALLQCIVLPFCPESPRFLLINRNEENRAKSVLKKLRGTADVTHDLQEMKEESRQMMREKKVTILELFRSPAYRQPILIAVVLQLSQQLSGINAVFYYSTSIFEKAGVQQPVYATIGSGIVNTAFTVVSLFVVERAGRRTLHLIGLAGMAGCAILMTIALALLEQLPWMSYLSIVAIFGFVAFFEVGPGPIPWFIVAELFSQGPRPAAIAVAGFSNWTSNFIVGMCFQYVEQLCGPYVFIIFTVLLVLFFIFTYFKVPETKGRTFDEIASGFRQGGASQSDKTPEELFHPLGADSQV
row,SMILES,inhibition [%]
1,CC(=O)Nc1ncc(C(=O)Nc2cccc(-c3cccc(-c4nc5ccccc5[nH]4)c3)c2)s1,1.58
2,CN(CCO)Cc1cccc(-c2ccc(NC(=O)c3cccc(C#N)c3)cc2)c1,1.6
3,CCc1cc2c(N)nc(N)nc2nc1-c1ccccc1,4.22
4,C[C@@H](CC1CCCCC1)OC(=O)N[C@H]1CCN(C#N)C1,12.8
5,O=C(Cc1c[nH]cn1)Nc1cccc(-c2cccc(-c3nc4cc(F)ccc4[nH]3)c2)c1,-1.27
6,N=C1NC(c2ccccc2)(c2ccccc2)C(=O)N1C1CCCCC1,3.46
7,Nc1cc(-c2cccc(Cl)c2)nn1-c1ccnc2cc(Cl)ccc12,-0.77
8,Cc1cc(N[C@@H](Cc2ccccc2)C(=O)Nc2ccccc2)nc(Nc2ccccc2)n1,5.97
9,O=C(Nc1ccc2oc(-c3ccc(Cl)cc3Cl)nc2c1)c1ccc([N+](=O)[O-])o1,88.9
10,CN(C)C(=S)N/N=C1/C(=O)Nc2ccc(OC(F)(F)F)cc21,1.94
11,COc1ccc(CN2CCCC(N3CC4(OC3=O)c3ccccc3-c3ccccc34)C2)c(O)c1 (stereo unspecified),5.47
12,COc1ccc(NC(=O)c2ccc(NC(=O)c3ccc(Cl)cc3)cc2)cc1N1CCN(C)CC1,4.33
13,Cc1cccc2nc(-c3ccc(-c4cccc(CN5CC(C)OC(C)C5)c4)s3)[nH]c12 (stereo unspecified),7.69
14,O=C(/C=C/c1cccc(OC(F)(F)F)c1)NCCCCCN1CCC(c2c[nH]c3ccccc23)CC1,1.81
15,O=C(NCc1cccc(C(F)(F)F)c1)[C@@H]1CCCN1C(=O)c1ccc(O)c(-c2ccc(Cl)c(Cl)c2)c1,-0.44
16,COc1cccc(-c2cc(C(=O)NC3CCC(N4CCC(c5ccccc5C)CC4)CC3)[nH]n2)c1 (stereo unspecified),6.55

# Reference: ChEMBL document CHEMBL3433997, “St. Jude Leishmania screening dataset” (2016)
